Assay outcomes from PubChem BioAssay.
Compounds with a hit are over-represented: about 0.17% of the library has one in this group of screens.
RGS4 inh = Inhibitors of Regulator of G Protein Signaling (RGS) 4: qHTS. Regulator of G-protein signaling 4 (Homo sapiens), P49798. Transcreener GDP fluorescence polarization, RGS4-accelerated GTP hydrolysis. Potency, µM (highest dose often 114 µM), for inactives: at the highest dose activity change, negative = inhibition, actives largely listed as inhibitors. 390,000 tested, 0.039% active; note: % is set by controls: 0 for no effect and ±100 for the full control effect; nearly all actives have a fitted effect of over 75% in size
Target sequence (P49798 whole entry, looked up): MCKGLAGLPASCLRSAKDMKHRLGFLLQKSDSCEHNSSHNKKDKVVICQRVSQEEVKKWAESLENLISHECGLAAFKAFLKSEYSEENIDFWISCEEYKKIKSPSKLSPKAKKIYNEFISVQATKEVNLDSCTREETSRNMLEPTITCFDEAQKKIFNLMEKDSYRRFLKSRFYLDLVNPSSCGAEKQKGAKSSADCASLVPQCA
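MLSMR compounds (23 nl, pin-transferred) preincubated 10 min at room temperature with a 500nM (2x) first reagent, then RGS4 at 900nM (2x) plus Transcreener GDP mix added; fluorescence polarization (620/688 nm) read before and after 90 min at 30 °C.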
GRP78 ERSR act = qHTS for Inducers of the Endoplasmic Reticulum Stress Response (ERSR) in Human Glioma: qHTS; Potency, µM, for inactives: top-dose activation, usual class: activators; U87-MG GRP78 promoter luciferase reporter, 16 h; 420,000 tested, 0.02% active; note: series mostly up to about 76 µM; % of control where 0% means no effect; nearly all actives have a fitted effect of over 35% in size
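Stably transfected U87-MG human glioma cells carrying a GRP78-based luminescent sensor were seeded at 1000 cells/well, pin-dosed with compounds and incubated 16 h. Luciferase reagent was then added, and end-point luminescence was read after 10 min at room temperature.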
Apoferritin bind = qHTS Assay for Identification of Novel General Anesthetics | Ferritin light chain (Equus caballus), P02791 | apoferritin/1-aminoanthracene competitive binding, fluorescence | Potency, µM (doses to about 77.5 µM), for the others: at the highest dose activity change, negative = displacement, actives largely listed as inhibitors | 350,000 tested, 0.074% active; note: % is set by controls: 0 for no effect and ±100 for the full control effect; nearly all actives have a fitted effect of over 20% in size
Target sequence (P02791 2-175 limits assumed): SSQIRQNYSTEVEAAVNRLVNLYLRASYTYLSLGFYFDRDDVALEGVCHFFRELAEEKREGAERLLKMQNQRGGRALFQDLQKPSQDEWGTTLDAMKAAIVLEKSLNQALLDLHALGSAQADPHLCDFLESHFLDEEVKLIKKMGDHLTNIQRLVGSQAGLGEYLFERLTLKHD
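Steps: apoferritin (10 uM) was premixed with half-saturated 1-AMA in PBS, compounds were pin-transferred, plates stood 10 min at room temperature, fluorescence was read at 380/535 nm, and curves were fitted with a Hill equation.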
Pin1 inhibitor = qHTS Assay to Find Inhibitors of Pin1; Pin1 FP peptide displacement, HiFluor488, 10 min; 390,000 tested, 0.009% active; Peptidyl-prolyl cis-trans isomerase NIMA-interacting 1 (Homo sapiens), Q13526; Potency, µM (top dose mostly 115 µM), for the others: at the highest dose activity, negative = inhibition, actives largely listed as inhibitors; active = well fitted inhibition curve with a large enough effect in the polarisation, with a control signal flat, not every such curve was filed as active; inconclusive = small, poorly fitted or top-dose-only effect, or effect the other way, or a change in a side signal; inactive = no such curve, though single readings can be large or run the other way; the % refers to the polarisation; note: % is set by controls: 0 for no effect and ±100 for the full control effect
Target sequence (Q13526 whole entry, looked up): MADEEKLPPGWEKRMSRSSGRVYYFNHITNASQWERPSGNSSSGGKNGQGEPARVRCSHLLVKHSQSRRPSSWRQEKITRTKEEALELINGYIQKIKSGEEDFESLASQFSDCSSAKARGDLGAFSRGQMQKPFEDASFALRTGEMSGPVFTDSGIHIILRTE
Mm-Cpn inhibitor = Inhibitors of TCP-1 ring complex (TRiC) of Methanococcus maripaludis (MmCpn): qHTS. Chaperonin Mm-Cpn (Methanococcus maripaludis). purified Mm-Cpn ATPase, ADP Transcreener TR-FRET. Potency, µM (doses to about 76.9 µM), without a hit: top-dose activity, negative = inhibition, actives largely listed as inhibitors. 330,000 tested, 0.031% active. AID 504842, 2011; note: % is set by controls: 0 for no effect and ±100 for the full control effect; nearly all actives have a fitted effect of over 80% in size
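Eu-cryptate anti-ADP/ADP-d2 competition gives a ratio inversely related to ADP. Enzyme at 25 nM was pre-exposed to compound for 10 min, then given 10 uM ATP for 30 min, 37°C throughout.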
B2AR arrestin = qHTS assay of beta-arrestin-biased ligands of beta2-adrenergic receptor | Potency, µM (titrated, usually from 46.1 µM), inactives show at the highest dose activation, most hits filed as activators | beta-arrestin recruitment to beta2AR, cell-based reporter | 330,000 tested, 0.02% active;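 note: 0% = DMSO controls and full agonism = EC100 isoproterenol or metaproterenol; nearly all actives have a fitted effect of over 65% in size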
* marks the source's active call; other numbers are inactive results; u = inconclusive; x = no result shown; ! = not active in a repeat; [ ] = another dose, or the depositor's remark. Unless noted, calls come from the whole dose curve; as a rule, active = well fitted curve in the direction sought with a large enough effect; inconclusive = small, poorly fitted or top-dose-only effect, or another doubt; inactive = no such curve, though single readings can be large; an effect the other way counts as inactive or inconclusive. Potency is the fitted concentration of half-maximal effect.

SMILES	RGS4 inh	GRP78 ERSR act	Apoferritin bind	Pin1 inhibitor	Mm-Cpn inhibitor	B2AR arrestin
Cc1ccc(NS(=O)(=O)c2ccc3c(c2)CCC(C)(C)O3)cc1C	x	x	x	89%	x	x
COc1cc2sc(-c3ccc(S(C)(=O)=O)cc3)c(C(=O)NCc3ccc(C)o3)c2cc1OC	u	-4%	x	0%	50µM*	0%
Oc1ccc(CNc2ccc(F)cc2Cl)c2cccnc12	x	x	x	-3%	x	x
N#Cc1ccccc1S(=O)(=O)N1CCN(S(=O)(=O)c2ccc3c(c2)OCCO3)CC1	x	x	x	7%	x	x
Cc1ccc(NC(=O)COC(=O)c2ccc3c(c2)OCCO3)cc1S(=O)(=O)N1CCOCC1	-16%	-2%	-12%	3%	-2%	0%
CCC1CCCCN1S(=O)(=O)c1ccc(C(=O)N(CCCN(C)C)c2nc3cc4c(cc3s2)OCO4)cc1 (stereo not drawn)	22%	-10%	56µM*	-10%	-3%	-1%
NC(=O)C1CCN(c2ncc(-c3cccc(F)c3)s2)CC1	x	x	x	-3%	x	x
CCCc1[nH]nc2c1C(c1ccsc1)C(C#N)=C(N)O2 (stereo not drawn)	-30%	-4%	-3%	10%	1%	0%
O=c1c2c3c(sc2ncn1Cc1ccc(F)cc1)CCC3	-15%	-1%	25µM*	12%	-1%	0%
COc1ccc(CCNC(=O)Cc2ccc(OCc3ccccc3)c(OC)c2[N+](=O)[O-])cc1OCc1ccccc1	5%	2%	35µM*	16%	-2%	0%
CC1=C(C)/C(=N\OS(=O)(=O)c2ccccc2)C=CC1=O	u	-17%	28µM*	7%	0%	u
CCCCSC(=O)Nc1ccccc1	16%	3%	13µM*	-3%	-2%	0%
Cn1nnnc1Sc1ncnc2scc(-c3ccc(N)cc3)c12	x	x	x	-1%	x	x
COc1cccc(-c2nc3cc4c(cc3cc2CN(C(=O)c2cccs2)C2CC2)CCC4)c1OC	x	0%	x	x	x	x
Cc1cnc(N2CCC(C(N)=O)CC2)nc1-c1cccc(N(C)C)c1	x	x	x	2%	x	x
CS(=O)(=O)N1CCN(c2nc(-c3ccc(Br)cc3)cs2)CC1	x	x	x	-3%	x	x
COc1ccc2[nH]cc(CC(=O)O)c2c1	21%	-1%	9%	-4%	0%	-1%
Cc1cc2ccccc2n1CCNC(=O)c1ccc(S(=O)(=O)N2CCOCC2)cc1	2%	-5%	-13%	-9%	32µM*	0%
COc1ccc(C(=O)N(Cc2ccco2)Cc2ccco2)c(O)c1	x	x	x	-13%	x	x
COC(=O)COc1ccc2c(-c3ccc(OC)cc3)cc(=O)oc2c1	-22%	25µM*	-12%	0%	-2%	0%
O=c1c(-c2ccc(Cl)cc2)coc2c(CN3CCOCC3)c(O)ccc12	2%[11.4 µM]	1%	-13%	0%	2%	0%
Cn1c(C(=O)N2CCCc3ccccc32)cc2sccc21	2%	5%	13µM*	-5%	-12%	-1%
N#C/C(=C\c1ccc(O)c(O)c1)C(=O)NCCc1ccccc1	19µM*!	u	x	15%	-1%	0%
Cc1cc(S(=O)(=O)NCCc2ccccc2)c(C)s1	-3%	5%	8.9µM*	-1%	1%	0%
O=C(CCc1ccc(O)cc1)c1c(O)cc(O)cc1O	19µM*!	3%	-21%	1%	-1%	-1%
SMILES	RGS4 inh	GRP78 ERSR act	Apoferritin bind	Pin1 inhibitor	Mm-Cpn inhibitor	B2AR arrestin
COc1cccc(C2c3c(ncn(-c4ccc(C)cc4)c3=N)Oc3ccc4ccccc4c32)c1 (stereo not drawn)	x	x	x	15%	x	x
CN(C)CCCOc1ccc(C(C)(C)c2ccccc2)cc1	-20%	-6%	16µM*	-9%	0%	0%
C=C(C)C(=O)OC1(C(F)(F)F)Oc2cc(C)ccc2NC1=O (stereo not drawn)	0%[11.4 µM]	-13%	18µM*	0%	-1%	u
Cc1cc(C)n2ncc(C(=O)NC(C)C)c2n1	x	x	x	-2%	x	x
COc1cc(OC)c2c(c1O)OC(c1ccccc1)CC2=O (stereo not drawn)	-8%	-2%	-8%	0%	x	1%
CCC(C)C(N)C1=NC(C(=O)N[C@@H](CC(C)C)C(=O)N[C@H](CCC(=O)[O-])C(=O)N[C@H](C(=O)N[C@H]2CCCCNC(=O)[C@H](CC(N)=O)NC(=O)[C@@H](CC(=O)[O-])NC(=O)[C@H](Cc3cnc[nH]3)NC(=O)[C@@H](Cc3ccccc3)NC(=O)[C@H]([C@@H](C)CC)NC(=O)[C@@H](CCCN)NC2=O)[C@@H](C)CC)CS1.[Zn+2] (stereo partly drawn)	-5%	-2%	x	20µM*	x	x
COc1cc(O)c(CC=C(C)C)c(O)c1C(=O)CCc1ccc(O)cc1	-3%	-3%	-19%	-1%	6%	0%
OCCNc1nc(Nc2ccccc2)nc2ccccc12	-2%	32µM*	-13%	7%	-1%	-1%
Cc1cc(NC(=O)Cn2nnc3sc4c(c3c2=O)CCC(C(C)(C)C)C4)no1 (stereo not drawn)	-8%	-2%	13µM*	34%	-1%	0%
O/N=C(\c1ccc(Cl)cc1Cl)c1ncc(C(F)(F)F)cc1Cl	-11%	-6%	18µM*	-1%	0%	0%
COc1ccc(-c2cc(C(F)(F)F)nc(-n3cncn3)n2)cc1	8%	-5%	32µM*	3%	2%	10%
CC[n+]1c(/C=C/C=C2/N(C)c3ccccc3C2(C)C)sc2ccccc21	21µM*	-15%	x	x	x	x
COc1cc2sc(-c3ccccc3OC)c(-c3ccc(OCCN4CCOCC4)cc3)c2cc1OC	-2%	-2%	x	7%	45µM*	1%
COc1ccc(CSc2nnc(Cc3sc(-c4ccccc4)nc3-c3ccccc3)o2)cc1	-18%	3%	44%	10%	35µM*	0%
O=[N+]([O-])c1ccc(CNc2ccc(Cl)cc2)s1	-6%	-3%	14µM*	-9%	2%	u
COC(=O)c1sccc1NC(=S)N1CCC(C(N)=O)CC1	0%	-2%	-5%	-1%	0%	0%
CN(Cc1nccs1)c1ncnc2ccc(-c3ccc4c(c3)OCO4)cc12	x	x	x	-1%	x	x
C=CCNc1nnc(-c2cccc3ccccc23)o1	x	x	x	3%	x	x
